According to ChEMBL document CHEMBL1157539, “Thousands of chemical starting points for antimalarial lead identification” (Nature, 2010):

test system: Plasmodium falciparum; assay: GSK_TCMDC: Inhibition of Plasmodium falciparum 3D7 in whole red blood cells, using parasite LDH activity as an index of growth. Test compounds present at 2uM; assay type: functional

Compound | Inhibition [%]
Cc1cccc2nc(-c3cccc(-c4ccc(NC(=O)c5cccnc5)cc4)c3)[nH]c12 | 100
COc1c(OC)c(OC)c2ccccc2c1CNCCCCCCNCc1c(OC)c(OC)c(OC)c2ccccc12.Cl | 100
CC1=NN(c2ccc(C)c(C)c2)C(=O)C1=NNc1cccc(-c2cccc(NC(=O)OC(C)(C)C)c2)c1O | 94
CN(Cc1ccc(NC(=O)CCC2CCN(C(=O)/C=C/c3ccc(Cl)c(Cl)c3)CC2)cc1)C1CCOCC1 | 94
Cc1cccc(NC(=O)c2ccc(C(=O)NC3CCN(CC4CCCCC4)C3)cc2)c1.O=C(O)C(F)(F)F (stereo not given) | 88
N#Cc1ccc(NC2(C(=O)N3CCN(c4cccc(Cl)c4)CC3)CC2)c2ccccc12 | 94
Cc1cc(C)c(NC(=O)N[C@H]2CCN(CCCCCNC(=O)/C=C/c3ccc(Cl)c(Cl)c3)C2)c(C)c1 | 91
CCOc1ccc(-n2nc3c(Cl)nnc(-c4ccccc4)c3c2-c2ccccc2)cc1 | 96
Cc1noc(C)c1-c1ccc2c(Nc3ccccc3N3CCOCC3)c(C(=O)NCc3ccccc3)cnc2c1.Cl | 91
CC(=O)c1ccc(N2CCN(C(=O)Nc3ccc(Cl)cc3)CC2)cc1 | 97
Fc1ccc2[nH]c(-c3cccc(-c4ccc(CN5CCN(c6cnccn6)CC5)cc4)c3)nc2c1.O=C(O)C(F)(F)F | 96
CN1CCN(CCCN(Cc2cccc(-c3cccc(CNC4CCCC4)c3)c2)C(=O)CCC2CCCC2)CC1.O=C(O)C(F)(F)F | 100
Cc1ccnc2nc(C(=O)Nc3cc(Cl)ccc3N3CCOCC3)nn12 | 84
Cc1nc(-c2cccc(Nc3nccc(NCC(O)c4ccccc4C(F)(F)F)n3)c2)cs1 (stereo not given) | 97
Cn1cncc1CCCN(Cc1ccc(-c2ccc(C(F)(F)F)cc2)cc1)C(=O)Cn1c(CCc2cccc(F)c2F)cc(=O)c2cccnc21 | 85
Cc1ccccc1C1CCN(c2ccc(C(=O)NC3CC3)cn2)CC1.O=C(O)C(F)(F)F | 95
Fc1ccc(Nc2ccnc3cc(-c4cccc(CNCCN5CCOCC5)c4)ccc23)c(Cl)c1 | 100
CS(=O)(=O)CCNc1cc(N2CCc3ncnc(Nc4ccc(OCc5cccc(F)c5)c(Cl)c4)c3C2)ncn1 | 96
Cc1cc(N)c2cc(NC(=O)CCC(=O)Nc3ccc4nc(C)cc(N)c4c3)ccc2n1 | 85
Clc1ccc(CNC2CCN(CC3CCCCC3)CC2)cc1.O=C(O)C(F)(F)F | 92

Compound | Inhibition [%]
CCCCCCNCCOc1ccc(-c2nc(-c3ccccc3)c(-c3ccccc3)[nH]2)cc1 | 98
O=C(CCOc1ccccc1)NCC1CCCO1 (stereo not given) | 92
CN(C)CCCOc1cccc(NC(=O)Nc2ccc(-c3ccccc3)cc2)c1.O=C(O)C(F)(F)F | 91
CC(C)(C)C(=O)Nc1ccccc1Oc1ccc(Cl)cc1 | 92
CO/C(=C\C=C\c1cc2cc(Cl)c(Cl)cc2[nH]1)C(=O)NCCCN1CCC(c2ccccc2)CC1 | 100
CC(=O)OCCN1C(=O)c2ccc3c4c(ccc(c24)C1=O)C(=O)N(CCOC(C)=O)C3=O | 94
Cl.NC1CCN(CCc2ccc(NS(=O)(=O)c3cccc4ccccc34)cc2)CC1 | 94
CCOc1ccc(-c2cc3nc(C4CCNCC4)c(C(=O)Nc4ccc(C)cc4Cl)cn3n2)cc1.Cl | 95
CCN(CC)CCCC(C)Nc1c2cc(OC)ccc2nc2cc(Cl)c([N+](=O)[O-])cc12 (stereo not given) | 100
CN1CCN(c2nsc3ccc(-c4ccc(OCCN5CCCC5)cc4)cc23)CC1.O=C(O)C(F)(F)F | 100
CCOC(=O)c1cc(C(=O)NCCCCN2CCC(c3ccc(CC)cc3OCC)CC2)ccc1-c1ccc(C(F)(F)F)cc1 | 99
COc1cc(-n2cnc3cc(-c4ccc(Cl)cc4)sc3c2=O)ccc1OCCN1CCC(c2cccc(NC(C)=O)c2)CC1.O=C(O)/C=C\C(=O)O | 99
Cc1ccc2c(Cl)c(C(=O)N3CC(C)OC(C)C3)sc2c1 (stereo not given) | 100
CCN1CCN(c2cc(C)c3cc(NC(=O)c4cccc(C(F)(F)F)c4)ccc3n2)CC1 | 100
COc1ccc(CCn2c(=N)c(C(=O)NCc3ccccc3)cc3c(=O)n4ccccc4nc32)cc1 | 100
O=C(NC12CC3CC(CC(C3)C1)C2)C(=O)c1c[nH]c2ccccc12 | 97
COc1ccccc1C1CCN(C2CCC(NC(=O)/C=C/c3cc(F)c(F)cc3F)CC2)CC1 (stereo not given) | 85
COc1ccc(C=C2SC(=O)N=C2Nc2ccccc2)c(OC)c1 | 91
CCCC(C(=O)OCCNC)(c1ccccc1)c1ccccc1.Cl | 98
O=C(/C=C/c1ccc(Cl)c(Cl)c1)NCCCCCN1CCC(NC(=S)Nc2ccc(F)cc2F)CC1 | 100

test system: Plasmodium falciparum; assay: GSK_TCMDC: Inhibition of Plasmodium falciparum Dd2 in whole red blood cells, using parasite LDH activity as an index of growth. Test compounds present at 2uM; assay type: functional

Compound | Inhibition [%]
Cc1cccc2nc(-c3cccc(-c4ccc(NC(=O)c5cccnc5)cc4)c3)[nH]c12 | 45
COc1c(OC)c(OC)c2ccccc2c1CNCCCCCCNCc1c(OC)c(OC)c(OC)c2ccccc12.Cl | 71
CC1=NN(c2ccc(C)c(C)c2)C(=O)C1=NNc1cccc(-c2cccc(NC(=O)OC(C)(C)C)c2)c1O | 21
CN(Cc1ccc(NC(=O)CCC2CCN(C(=O)/C=C/c3ccc(Cl)c(Cl)c3)CC2)cc1)C1CCOCC1 | 2
Cc1cccc(NC(=O)c2ccc(C(=O)NC3CCN(CC4CCCCC4)C3)cc2)c1.O=C(O)C(F)(F)F (stereo not given) | 3
N#Cc1ccc(NC2(C(=O)N3CCN(c4cccc(Cl)c4)CC3)CC2)c2ccccc12 | 66
Cc1cc(C)c(NC(=O)N[C@H]2CCN(CCCCCNC(=O)/C=C/c3ccc(Cl)c(Cl)c3)C2)c(C)c1 | 3
CCOc1ccc(-n2nc3c(Cl)nnc(-c4ccccc4)c3c2-c2ccccc2)cc1 | 99
Cc1noc(C)c1-c1ccc2c(Nc3ccccc3N3CCOCC3)c(C(=O)NCc3ccccc3)cnc2c1.Cl | 6
CC(=O)c1ccc(N2CCN(C(=O)Nc3ccc(Cl)cc3)CC2)cc1 | 0
Fc1ccc2[nH]c(-c3cccc(-c4ccc(CN5CCN(c6cnccn6)CC5)cc4)c3)nc2c1.O=C(O)C(F)(F)F | 31
CN1CCN(CCCN(Cc2cccc(-c3cccc(CNC4CCCC4)c3)c2)C(=O)CCC2CCCC2)CC1.O=C(O)C(F)(F)F | 96
Cc1ccnc2nc(C(=O)Nc3cc(Cl)ccc3N3CCOCC3)nn12 | 63
Cc1nc(-c2cccc(Nc3nccc(NCC(O)c4ccccc4C(F)(F)F)n3)c2)cs1 (stereo not given) | 50
Cn1cncc1CCCN(Cc1ccc(-c2ccc(C(F)(F)F)cc2)cc1)C(=O)Cn1c(CCc2cccc(F)c2F)cc(=O)c2cccnc21 | 59
Cc1ccccc1C1CCN(c2ccc(C(=O)NC3CC3)cn2)CC1.O=C(O)C(F)(F)F | 95
Fc1ccc(Nc2ccnc3cc(-c4cccc(CNCCN5CCOCC5)c4)ccc23)c(Cl)c1 | 99
CS(=O)(=O)CCNc1cc(N2CCc3ncnc(Nc4ccc(OCc5cccc(F)c5)c(Cl)c4)c3C2)ncn1 | 50
Cc1cc(N)c2cc(NC(=O)CCC(=O)Nc3ccc4nc(C)cc(N)c4c3)ccc2n1 | 77
Clc1ccc(CNC2CCN(CC3CCCCC3)CC2)cc1.O=C(O)C(F)(F)F | 15

Compound | Inhibition [%]
CCCCCCNCCOc1ccc(-c2nc(-c3ccccc3)c(-c3ccccc3)[nH]2)cc1 | 39
O=C(CCOc1ccccc1)NCC1CCCO1 (stereo not given) | 0
CN(C)CCCOc1cccc(NC(=O)Nc2ccc(-c3ccccc3)cc2)c1.O=C(O)C(F)(F)F | 14
CC(C)(C)C(=O)Nc1ccccc1Oc1ccc(Cl)cc1 | 96
CO/C(=C\C=C\c1cc2cc(Cl)c(Cl)cc2[nH]1)C(=O)NCCCN1CCC(c2ccccc2)CC1 | 92
CC(=O)OCCN1C(=O)c2ccc3c4c(ccc(c24)C1=O)C(=O)N(CCOC(C)=O)C3=O | 1
Cl.NC1CCN(CCc2ccc(NS(=O)(=O)c3cccc4ccccc34)cc2)CC1 | 4
CCOc1ccc(-c2cc3nc(C4CCNCC4)c(C(=O)Nc4ccc(C)cc4Cl)cn3n2)cc1.Cl | 22
CCN(CC)CCCC(C)Nc1c2cc(OC)ccc2nc2cc(Cl)c([N+](=O)[O-])cc12 (stereo not given) | 89
CN1CCN(c2nsc3ccc(-c4ccc(OCCN5CCCC5)cc4)cc23)CC1.O=C(O)C(F)(F)F | 99
CCOC(=O)c1cc(C(=O)NCCCCN2CCC(c3ccc(CC)cc3OCC)CC2)ccc1-c1ccc(C(F)(F)F)cc1 | 71
COc1cc(-n2cnc3cc(-c4ccc(Cl)cc4)sc3c2=O)ccc1OCCN1CCC(c2cccc(NC(C)=O)c2)CC1.O=C(O)/C=C\C(=O)O | 80
Cc1ccc2c(Cl)c(C(=O)N3CC(C)OC(C)C3)sc2c1 (stereo not given) | 98
CCN1CCN(c2cc(C)c3cc(NC(=O)c4cccc(C(F)(F)F)c4)ccc3n2)CC1 | 85
COc1ccc(CCn2c(=N)c(C(=O)NCc3ccccc3)cc3c(=O)n4ccccc4nc32)cc1 | 18
O=C(NC12CC3CC(CC(C3)C1)C2)C(=O)c1c[nH]c2ccccc12 | 2
COc1ccccc1C1CCN(C2CCC(NC(=O)/C=C/c3cc(F)c(F)cc3F)CC2)CC1 (stereo not given) | 0
COc1ccc(C=C2SC(=O)N=C2Nc2ccccc2)c(OC)c1 | 89
CCCC(C(=O)OCCNC)(c1ccccc1)c1ccccc1.Cl | 96
O=C(/C=C/c1ccc(Cl)c(Cl)c1)NCCCCCN1CCC(NC(=S)Nc2ccc(F)cc2F)CC1 | 18
